LRH-1 inv ag: suppresses constitutive activity of human LRH-1; HEK293T StAR-luciferase reporter, LRH-1 transfected, 24 h; inhibition, % at 3.6 µM; hit rate 0.13% among 360,000; AID 602396;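 active = inhibition above the mean inhibition of all tested compounds plus 3 SD, cut at about 73% in these data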
SRC1 inh: inhibitors of human steroid receptor coactivator 1 (SRC1). HEK293 GAL4-SRC1 luciferase reporter, luminescence. inhibition, % at 3.6 µM. hit rate 0.12% among 360,000. AID 588354;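 active = inhibition above the campaign mean plus 3 SD, with each screening campaign given its own cutoff, cut at about 60% in these data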
COUP-TFII inh: NR2F2 (human) inhibition, primary screen. AID 686940. HEK293T NGFI-A luciferase reporter, luminescence. P24468. hit rate 0.7% among 370,000. inhibition, % at 8.6 µM;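 active = inhibition above a per-plate cutoff, mean inhibition of test wells between control levels plus 3 SD, cut at about 38% in these data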;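 also: cells cotransfected with COUP-TFII expression vector driving the NGFI-A reporter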
Target sequence (P24468 whole entry, looked up): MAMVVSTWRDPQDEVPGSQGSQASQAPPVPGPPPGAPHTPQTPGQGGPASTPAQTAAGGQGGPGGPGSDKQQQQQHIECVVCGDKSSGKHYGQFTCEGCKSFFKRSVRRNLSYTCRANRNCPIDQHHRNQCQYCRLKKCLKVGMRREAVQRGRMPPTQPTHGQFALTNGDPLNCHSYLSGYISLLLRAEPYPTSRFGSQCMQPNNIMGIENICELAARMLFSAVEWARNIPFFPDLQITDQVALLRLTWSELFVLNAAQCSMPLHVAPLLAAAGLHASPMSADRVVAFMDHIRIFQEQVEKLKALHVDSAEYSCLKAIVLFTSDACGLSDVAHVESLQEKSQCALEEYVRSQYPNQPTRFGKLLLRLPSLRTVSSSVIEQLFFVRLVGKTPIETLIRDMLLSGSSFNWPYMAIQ
SRC3 inh: human NCOA3 inhibition; Q9Y6Q9; HEK293 GAL4-SRC3 luciferase reporter, luminescence; inhibition, % at 3.6 µM; hit rate 0.17% among 360,000; AID 588352;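 active = inhibition above a per-campaign cutoff, the mean of all compounds plus 3 SD, cut at about 60% in these data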;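 also: higher means less SRC3-driven luciferase light from the GAL4 reporter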
Gli-Sufu block: blocks Gli-Sufu signaling in a luciferase reporter | Sufu-KO-LIGHT fibroblasts, Gli luciferase reporter luminescence | inhibition, % at 5 µM | hit rate 0.74% among 340,000;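 active = inhibition above about 55%, limit read from the data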
NCOA2 inhibitor: inhibits human steroid receptor coactivator 2; inhibition, % at 9 µM; HEK293 GAL4-SRC2 luciferase reporter, luminescence; AID 651957; Q15596; hit rate 0.17% among 370,000;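 active = inhibition above the mean inhibition of all tested compounds plus 3 SD, set per campaign, cut at about 52% in these data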
Gal4-VP16 ctr: inhibits VP16 reporter, flagging COUP-TFII antagonist hits | shares compounds with COUP-TFII inh | HEK293 Gal4-VP16 luciferase reporter, luminescence | inhibition, % at 8.5 µM | hit rate 25% among 2,500; in the data active = inhibition above about 13%
NR2F2 inh conf: COUP-TFII (NR2F2) inhibition, confirmation assay | inhibition, % at 8.5 µM | hit rate 45% among 2,500 | shares compounds with COUP-TFII inh | HEK293 NGFI-A luciferase reporter, luminescence;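 active = mean inhibition over three repeats above a set limit taken from the earlier primary screen, cut at about 38% in these data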
Of the large screens only hits and unclear results are named; the others gave an inactive call (follow-up assays come after a bar, where shown); ! = repeats disagree. In the library only some 1.3% were active in any assay of this set; here they are far more common.

Cc1nc(C)c(-c2ccc(SCC(=O)Nc3cccc(Cl)c3)nn2)s1	COUP-TFII inh 53 | Gal4-VP16 ctr inactive | NR2F2 inh conf inactive
O=C(NCc1cccnc1)/C(=C\c1ccc(-c2cccc(Cl)c2)o1)S(=O)(=O)c1ccccc1	COUP-TFII inh 42.5, SRC3 inh 82.1, NCOA2 inhibitor 63.0 | Gal4-VP16 ctr 20.6 | NR2F2 inh conf inactive
O=C(Nc1cccc(S(=O)(=O)Nc2ccccc2Cl)c1)c1ccc(Cl)nc1	COUP-TFII inh 47 | Gal4-VP16 ctr inactive | NR2F2 inh conf 40
C=CCc1cccc2cc(C(=O)O)c(=O)oc12	none
Cc1cccc(Nc2nc(-c3c(C)nc4ccccn34)cs2)c1	COUP-TFII inh 53 | Gal4-VP16 ctr inactive | NR2F2 inh conf 44
Cc1cc(N2CCN(CC(C)(C)O)C[C@H]2C)ccc1N1CCN(CC(C)(C)O)[C@@H](C)C1	none (no result: LRH-1 inv ag, SRC1 inh, SRC3 inh, Gli-Sufu block)
CC1CCC2C(=O)N(c3ccc(Cc4ccncc4)cc3)C(=O)C2C1 (stereo not drawn)	COUP-TFII inh 45.1 | Gal4-VP16 ctr inactive | NR2F2 inh conf inactive
COc1ccc(OCC(=O)N2CCN(c3nnc(-c4ccc(C)cc4)c4ccccc34)CC2)cc1	COUP-TFII inh 37.8 | Gal4-VP16 ctr inactive | NR2F2 inh conf inactive
O=C(Nc1ccccc1Cl)N1CCCN(c2nc(-c3ccccc3)ns2)CC1	none
CCOC(=O)c1c(C)n(-c2ccc(F)cc2)c2ccc(O)cc12	none (no result: COUP-TFII inh, NCOA2 inhibitor)
Nc1ccc(-c2nc3c(Cl)cc(N)cc3[nH]2)cc1	COUP-TFII inh 48, NCOA2 inhibitor 53 (no result: Gli-Sufu block) | Gal4-VP16 ctr 57 | NR2F2 inh conf inactive
C#CCNC(=O)c1ccc2sc([C@H]3C[C@H](O)[C@@H](CO)O3)nc2c1	none (no result: Gli-Sufu block)
CCN(CC)c1ccc(C(=O)NNC(=O)CCl)cc1	none
Cc1ccc(C(=O)Nc2ccncc2)cc1S(=O)(=O)N1CCOCC1	none
Cc1ccc(-c2csc(NC(=O)C3=COCCO3)n2)cc1	none
CCC(C)(C)c1ccc(OCCCC[n+]2cccc(C)c2C)c(C(C)(C)CC)c1	LRH-1 inv ag 79.0, COUP-TFII inh 57.1, SRC3 inh 65.1, Gli-Sufu block 84.9 | Gal4-VP16 ctr 14.3 | NR2F2 inh conf 59.9
O=C1C2C3C=CC(C3)C2C(=O)N1c1ccc(N2CCN(c3ccccn3)CC2)c([N+](=O)[O-])c1 (stereo not drawn)	COUP-TFII inh 42 | Gal4-VP16 ctr inactive | NR2F2 inh conf inactive
COc1cc(/C=C/C(=O)Nc2ccc(OC)c(S(=O)(=O)N3CCOCC3)c2)ccc1OC(F)F	COUP-TFII inh 37.6 | Gal4-VP16 ctr 13.3 | NR2F2 inh conf inactive
CC(=O)OC1CCC2(C)C(CCC3C4CC=C(C(C)=O)C4(C)OC(=O)CC32)C1 (stereo not drawn)	COUP-TFII inh 57, NCOA2 inhibitor 59 (no result: Gli-Sufu block) | Gal4-VP16 ctr 37 | NR2F2 inh conf 44
COCCN1C(=O)[C@H]2C[C@@]13O[C@H](C1CCCCC1)N=C3CC1c3ccccc3C[C@@]12C (stereo partly drawn)	none (no result: LRH-1 inv ag, SRC1 inh, SRC3 inh, Gli-Sufu block)
COc1ccc(NC(=O)Nc2cccc3c2O[C@H](CN(C)C(=O)Nc2c(C)noc2C)[C@@H](C)CN([C@H](C)CO)C3=O)cc1	none
CCn1c(Cl)c(C=O)s/c1=N\S(=O)(=O)c1ccccc1	COUP-TFII inh 51 | Gal4-VP16 ctr 48 | NR2F2 inh conf inactive
CCN(CC)S(=O)(=O)c1cccc(NC(=O)Nc2cccc(C(F)(F)F)c2)c1	COUP-TFII inh 38.8 | Gal4-VP16 ctr inactive | NR2F2 inh conf inactive
Clc1ccc(-n2ncc3c(N4CCCCCC4)ncnc32)cc1	LRH-1 inv ag 78.5, SRC1 inh 80.9, COUP-TFII inh 91.5, SRC3 inh 80.4, NCOA2 inhibitor 69.9 (no result: Gli-Sufu block) | Gal4-VP16 ctr 80.3 | NR2F2 inh conf 99.7
CNC(=O)C12CC3CC(CC(Cl)(C3)C1)C2	none
Cc1cc(N2CCN(C(=O)OC(C)(C)C)C[C@H]2C)ccc1N1C[C@@H](C)O[C@@H](C)C1	none (no result: LRH-1 inv ag, SRC1 inh, SRC3 inh, Gli-Sufu block)
CC(=O)N1c2ccc(S(=O)(=O)NCC3CCC(C(=O)Nc4cccc(C)n4)CC3)cc2CC1C (stereo not drawn)	COUP-TFII inh 56 | Gal4-VP16 ctr inactive | NR2F2 inh conf inactive
CCc1ccc(S(=O)(=O)Nc2cc3c(cc2C)n(C)c(=O)n3C)cc1	COUP-TFII inh 40.6, Gli-Sufu block 65.2 | Gal4-VP16 ctr inactive | NR2F2 inh conf inactive
COc1ccc(CC(=O)Nc2cc(S(=O)(=O)N3CCCCC3)ccc2C)cc1OC	COUP-TFII inh 60 | Gal4-VP16 ctr inactive | NR2F2 inh conf 48
C[C@H](CO)N1C[C@H](C)[C@@H](CN(C)C(=O)Cc2ccccc2)OCc2cn(nn2)CCCC1=O	none (no result: LRH-1 inv ag, SRC1 inh, SRC3 inh, Gli-Sufu block)
CCOc1ccc(-n2c(-c3ccc(OC)cc3)c[n+]3c2CCCCC3)cc1	LRH-1 inv ag 84, COUP-TFII inh 83, Gli-Sufu block 87 | Gal4-VP16 ctr 20 | NR2F2 inh conf 72
Cc1ccc(S(=O)(=O)N(C)CCCC(=O)Nc2ccncc2)cc1	COUP-TFII inh 41.8 | Gal4-VP16 ctr inactive | NR2F2 inh conf inactive
COc1ccc(S(=O)(=O)N2CCN(CCOc3ccc(Br)cc3)CC2)cc1OC	COUP-TFII inh 60.4 | Gal4-VP16 ctr inactive | NR2F2 inh conf inactive
CCC1CSC(Nc2ccc(C(=O)/C=C/c3ccc(OC)c(OC)c3)cc2)=N1 (stereo not drawn)	COUP-TFII inh 61 | Gal4-VP16 ctr inactive | NR2F2 inh conf inactive
OC[C@@H]1CN(Cc2ccc(-c3ccccc3)cc2)C[C@H](n2cnc3c(NCc4ccc(F)cc4)ncnc32)O1	COUP-TFII inh 75 (no result: Gli-Sufu block) | Gal4-VP16 ctr inactive | NR2F2 inh conf 54
CC(C)(C)n1nnnc1C(c1ccccc1)N1CCN(c2c(Cl)cncc2Cl)CC1 (stereo not drawn)	none (no result: SRC1 inh, SRC3 inh, Gli-Sufu block)
Cc1nc(N)nc(N)c1/C=C/C(C)(C)c1ccc(Cl)cc1	SRC1 inh 70.0, COUP-TFII inh 47.4 (no result: Gli-Sufu block) | Gal4-VP16 ctr 27.9 | NR2F2 inh conf inactive
CCCCc1c(-c2ccccc2OC)ncn1Cc1ccc(F)c(F)c1	none (no result: LRH-1 inv ag, SRC1 inh, SRC3 inh, Gli-Sufu block)
Cc1ccc(S(=O)(=O)N2CCCC(C(=O)NCCN3CCC(Cc4ccccc4)CC3)C2)cc1 (stereo not drawn)	none (no result: LRH-1 inv ag, SRC1 inh, SRC3 inh, Gli-Sufu block)
Cc1ccc(NC(=O)NNC(=O)COc2ccc([N+](=O)[O-])cc2)cc1C	none
N=c1c2c(ccn1CCCc1ccccc1)Oc1ccc3ccccc3c1C2c1ccccc1 (stereo not drawn)	none (no result: LRH-1 inv ag, SRC1 inh, SRC3 inh, Gli-Sufu block, NCOA2 inhibitor)
O=C(Nc1nc(=O)c2ccccc2s1)c1ccccc1	none
CCCCN(C(=O)CCN1C(=O)C2CC=CCC2C1=O)c1c(N)n(CCCC)c(=O)[nH]c1=O (stereo not drawn)	none
Cc1nc2ccccn2c1-c1csc(Nc2cccc(O)c2)n1	none
NC(=O)c1ncn2c(=O)n(CCCl)nnc12	none (no result: LRH-1 inv ag, SRC1 inh, SRC3 inh, Gli-Sufu block)
Oc1ccc(CCNc2ncnc3ccc(Cl)cc23)cc1	SRC1 inh 63.9, COUP-TFII inh 80.0, Gli-Sufu block 61.0 | Gal4-VP16 ctr inactive | NR2F2 inh conf 64.4
